Measurements as given in PubChem BioAssay AID1851 (National Center for Advancing Translational Sciences (NCATS), 2009).
Out of some 16,000 compounds screened, about 5,700 (36%) were called active. Another 24% or so got no clear call; they are omitted. Calls follow the shape of the dose curve; as a rule, active = well fitted curve in the direction sought with a large enough effect; inconclusive = small, poorly fitted or top-dose-only effect, or effect the other way; inactive = no such curve, though single readings can be large or run the other way. This is one part of the list.

Target: Cytochrome P450 1A2 (Homo sapiens) (UniProt P05177)
Experiment: Cytochrome panel assay with activity outcomes
Conditions: recombinant CYP, pro-luciferin dealkylation, luminescence, p450-cyp1a2; series mostly up to 57.1 µM; activity, negative = inhibition: at the top concentration
% is scaled to controls: 0 for no effect and ±100 for the full control effect.

Chain of Cytochrome P450 1A2 (Homo sapiens) (P05177 whole entry, looked up): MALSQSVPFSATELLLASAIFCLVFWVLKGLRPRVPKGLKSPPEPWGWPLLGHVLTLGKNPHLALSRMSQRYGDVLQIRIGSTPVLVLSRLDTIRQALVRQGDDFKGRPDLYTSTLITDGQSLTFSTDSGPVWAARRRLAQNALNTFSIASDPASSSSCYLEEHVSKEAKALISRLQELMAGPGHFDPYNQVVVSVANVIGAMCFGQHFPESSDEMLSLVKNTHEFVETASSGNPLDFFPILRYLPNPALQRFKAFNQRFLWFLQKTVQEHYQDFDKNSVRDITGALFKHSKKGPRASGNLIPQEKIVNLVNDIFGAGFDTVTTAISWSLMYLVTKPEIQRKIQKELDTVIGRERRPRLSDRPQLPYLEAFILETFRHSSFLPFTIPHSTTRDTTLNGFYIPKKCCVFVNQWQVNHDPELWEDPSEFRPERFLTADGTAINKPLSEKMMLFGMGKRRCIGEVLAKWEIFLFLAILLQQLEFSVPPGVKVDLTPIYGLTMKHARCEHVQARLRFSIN

AC50, inactive:
COc1ccc(F)cc1S(=O)(=O)NC(Cc1ccccc1)C(N)=O (stereo not given)

AC50, active:
COc1cc2c(cc1NC(=O)c1cc(-c3cccnc3)nc3ccc(C)cc13)oc1ccccc12 12.6 µM
Cc1ccc(-n2c(O)cnc2Nc2nc(C)cc(C)n2)cc1 5.01 µM
O=c1cnc2cnc(N3CCNCC3)nc2n1Cc1ccc(F)cc1 15.8 µM
CCOc1nnc(C)c2c(C)n(-c3ccc(Cl)cc3)nc12 10 µM
COc1ccccc1CNc1ncnc2ccc(-c3ccccc3OC)cc12 1 µM
CC(C)c1cccc2nc3c(c(C(C)(C)C)c12)Cn1c-3cccc1=O 12.6 µM
COc1ccc(CCCC(=O)NC2CCCCC2)cc1 25.1 µM
O=[N+]([O-])c1ccc2nc(-c3ccccc3)n(OCc3ccc(Cl)cc3)c2c1 2.24 µM
COC(=O)c1nn(-c2cccc(C(F)(F)F)c2)c(=O)cc1Sc1ccccn1 2.24 µM
COC(=O)N1CCC[C@@]2(CCN(c3ccccn3)C2)C1 15.8 µM
O=C(Nc1ccccc1C(=O)NCC1CCCO1)c1ccc(Cl)cc1Cl (stereo not given) 8.91 µM
CCN(C(=O)CSc1nc2cc(C(=O)OC)ccc2c(=O)n1Cc1ccco1)c1cccc(C)c1 2.51 µM
Cn1c(=O)c(-c2ccccc2)nc2cnc(N3CCOCC3)nc21 2 µM
CCC(=O)NC(=S)N1CCN(c2ccc([N+](=O)[O-])cc2Cl)CC1 12.6 µM
Cc1ccc(Nc2ccc(-n3ccnc3)nn2)cc1C 0.158 µM
O=C(CCc1nc(-c2ccccc2)c(-c2ccccc2)o1)OCc1ccc(Cl)cc1 14.1 µM
Cc1nc2cncnc2n(Cc2ccc(F)cc2)c1=O 10 µM
O=C(c1cnc(-c2ccccc2)s1)c1ccc(Cl)cc1Cl 1.12 µM
N#C/C(=C\c1ccc(O)c(O)c1)C(=O)NCCc1ccccc1 10 µM
O=C(N/N=C/c1ccc(Cl)cc1Cl)Nc1ccccc1 1 µM
CCn1c(SCc2nc3ccccc3[nH]2)nnc1-c1ccc(OC)cc1 25.1 µM
CN(C)C(=O)c1ccc(-c2ccc3ncnc(NCc4ccccc4)c3c2)cc1 15.8 µM
Cc1nc2nc(-c3ccc(Cl)cc3)nn2c(C)c1Cl 0.562 µM
CC1Cc2ccccc2N1Cc1nc2cc(C(F)(F)F)ccc2c(=O)[nH]1 (stereo not given) 3.55 µM
COc1cccc(-c2cncnc2NCCc2c[nH]c3ccc(OC)cc23)c1 2 µM
CCOc1ccc(OCCOc2ncnc3ccccc23)cc1 12.6 µM
COC(=O)c1cc(-c2ccccc2)sc1NC(=O)CN1C(=O)c2ccccc2C1=O 0.708 µM
O=C1CC(=Nc2ccccc2)NN1c1ccccc1 6.31 µM
CC(=O)Nc1nonc1NC(=O)c1ccc(C(C)(C)C)cc1 1 µM
O=[N+]([O-])c1ccc(N2CCCC2)cc1N1CCCC1 0.316 µM

activity, negative = inhibition, inactive:
Cn1cccc1C(=O)N1CCC2(CCN(C(=O)Nc3ccccc3)CC2)CC1 -14.1%
NC1(C(=O)O)C[C@H](C(=O)O)[C@H](C(=O)O)C1 (stereo not given in full) -16.8%
CCN(CC)CCN1C(=O)C(=O)/C(=C(/O)c2ccc(OC)cc2)C1c1cccs1 (stereo not given) -15%
Cc1ccc(C(=O)N2CCN(c3cc(=O)[nH]nc3-c3ccccc3)CC2)cc1 -1.63%
O=C(O)C1C2C=CC(C2)C1C(=O)N1CCN(C/C=C/c2ccccc2)CC1 (stereo not given) -25.9%
Cc1ccc(Sc2cc(Cl)nc(N)n2)cc1 -23.8%
CCOC(=O)CNC(=O)c1cccnc1 -19.8%
Cc1ccc(-c2nn3c(C)nnc3c3ccccc23)cc1S(=O)(=O)NCc1ccccc1 -15.2%
OCCN1CCOCCOCCN(CCO)CCN(CCO)CC1 -6.35%
CC(C)NC(=O)N1CCCC2(CCN(S(=O)(=O)c3ccccc3)CC2)C1 -2.13%
COc1cccc(-c2nc(CS(=O)(=O)CC(=O)NCCCOC(C)C)c(C)o2)c1 -11.6%
CC(C)NC(=O)N1CCC2(CC1)CCN(S(C)(=O)=O)CC2 -8.96%
O=C(O)[C@@H]1[C@@H](C(=O)NCc2ccccn2)[C@@H]2C=C[C@@H]1O2 -0.104% [at 2.29 µM]
COc1ccc(C(=O)NCCCN2CCOCC2)cc1OC -0.134%
COc1ccccc1CN1CCC2(CCNCC2)CC1 -5.13%
CC(C)=NO[C@@H](C)c1cc(-c2c(C)cc(C)cc2C)no1 -3.7% [at 11.4 µM]
COc1ccc(CCNC[C@H](O)c2ccc(O)cc2)cc1OC -7.59%
Cc1ccccc1N1C(=O)c2cc(S(N)(=O)=O)c(Cl)cc2N[C@H]1C 0.243% [at 25.6 µM]
O=C(Nc1cccc(F)c1)N1CC[C@@]2(CCCNC2)C1 -12.5%
O=C(O)[C@H]1CCCN(CCC=C(c2ccccc2)c2ccccc2)C1 -1.11%
O=C(NCc1ccccc1Cl)C1CCN(S(=O)(=O)N2CCC3(CC2)OCCO3)CC1 -0.431%
Cc1ccccc1NC1=C(C(=O)c2ccccc2)N(C)S(=O)(=O)c2ccccc21 -7.47%
CCCCOC(OCCCC)[C@H](O)CSc1ccc2ccccc2c1 -1.2% [at 11.4 µM]
O=C(CN1CCCCC1)Nc1nnc(-c2ccc([N+](=O)[O-])cc2)s1 -14.5%
Cc1nn(-c2ccc(F)cc2)c(Cl)c1/C=C(\CCC(=O)O)c1nc2ccccc2s1 -0.314%
C[N+]1(CCOc2ccc([N+](=O)[O-])cc2)CCOCC1 -1.1%
Nc1nc2c(c(=O)[nH]1)N(C=O)[C@H](CNc1ccc(C(=O)N[C@@H](CCC(=O)O)C(=O)O)cc1)CN2 -1.33% [at 25.6 µM]
O=C(O)[C@@H](O)Cc1ccccn1 -9.06% [at 11.4 µM]
CCCCn1nc2cc(C(=O)NCCCCc3ccccc3)ccc2c1OCC 6.46%
